Mtb UGM inh: M. tuberculosis UGM enzyme inhibitors, primary screen, biochemical, fluorescence polarization, single point | UDP-galactopyranose mutase (Mycobacterium tuberculosis (strain ATCC 25618 / H37Rv)), … | purified UGM, fluorescence polarization probe displacement | inhibition, % at 10 µM | hit rate 0.06% among 320,000 | AID 504406, 2011; in the data active = inhibition above about 10%, passing the limit was not always enough; inconclusive = no clear call, values can overlap the other calls
TcdB inh: TcdB glycohydrolase inhibitors, primary screen, biochemical, single point, plate reader; TcdB glycohydrolase enzymatic assay; inhibition, % at 9.99 µM; hit rate 0.24% among 350,000; AID 652162, 2013; in the data active = inhibition above about 10%
Rv3671c protease: Rv3671c serine protease inhibitors, primary screen, biochemical, fluorescence polarization, M. tuberculosis H37Rv; P9WHR9; inhibition, % at 5.96 µM; hit rate 0.048% among 320,000; AID 2606, 2010;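 also: extracellular domain of Rv3671c used as enzyme; 0% = enzyme with DMSO and 100% = no enzyme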
Target sequence (P9WHR9 whole entry, looked up, the tested form may be a part): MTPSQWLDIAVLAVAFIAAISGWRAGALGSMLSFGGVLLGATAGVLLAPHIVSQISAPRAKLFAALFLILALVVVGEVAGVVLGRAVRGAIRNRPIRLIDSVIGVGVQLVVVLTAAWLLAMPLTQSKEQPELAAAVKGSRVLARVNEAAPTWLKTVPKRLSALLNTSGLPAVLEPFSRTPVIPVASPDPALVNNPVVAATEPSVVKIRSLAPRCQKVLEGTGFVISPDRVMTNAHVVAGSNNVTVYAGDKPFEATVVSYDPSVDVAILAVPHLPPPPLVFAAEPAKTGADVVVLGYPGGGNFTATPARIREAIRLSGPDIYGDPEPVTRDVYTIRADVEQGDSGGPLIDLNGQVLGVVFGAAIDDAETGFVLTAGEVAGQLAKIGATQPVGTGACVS
MazEF act: activators of E. coli MazEF toxin-antitoxin RNase, primary screen, biochemical, fluorescence, uHTS. FAM/BHQ RNA-DNA oligo cleavage fluorescence, 5 h. AID 504720, 2011. activation, % at 20 µM. hit rate 0.32% among 350,000; in the data active = activation above about 50%
Target sequence (P0AE70 whole entry, looked up): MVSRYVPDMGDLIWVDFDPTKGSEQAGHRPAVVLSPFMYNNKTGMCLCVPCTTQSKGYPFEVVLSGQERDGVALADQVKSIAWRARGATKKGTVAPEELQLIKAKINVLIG
RecA splice inh: Mtb RecA intein splicing inhibitors, primary screen, biochemical, fluorescence, HTS; hit rate 0.75% among 290,000; cell-free RecA intein splicing; inhibition, % (test concentration not listed); in the data active = inhibition above about 30%; inconclusive = no clear call, values can overlap the other calls;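 also: 0% = vehicle wells and 100% = reference inhibitor control wells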
Mtb bLac sens: beta-lactam sensitization of Mtb H37Rv, H37Rv. M. tuberculosis H37Rv growth with meropenem, percent inhibition. inhibition, % at 25 µM. hit rate 0.27% among 330,000. AID 434955, 2010; call rule not given here;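 also: growth measured after seven days incubation then overnight dye step; 0% = bacteria only wells and 100% = bacteria with antibiotic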
Rv3671c cf: Rv3671c serine protease inhibitors, retest, confirmation, biochemical, fluorescence polarization, M. tuberculosis H37Rv; shares compounds with Rv3671c protease; inhibition, % at 5.96 µM; hit rate 40% among 140; AID 2761, 2010
The depositor's hits bear a star; i = inactive; ? = inconclusive; . = no result shown. Most compounds without a hit are left out; they make up all but 0.97% or so of the library. Rule as the data show it, unless noted: active = inhibition above about 38%; inactive = the rest.

SMILES	Mtb UGM inh	TcdB inh	Rv3671c protease	MazEF act	RecA splice inh	Mtb bLac sens	Rv3671c cf
CN(C)c1cc(N/N=C\c2ccccc2)nc(N(C)C)n1	0.8	1.0	-14.6	5.6	6.1	9.2	.
O=c1c2ccccc2[se]n1-c1ccccc1	.	0.2	39.9*	-15.4	-0.9	48.5	40.6*
O=c1cc[nH]c2c1ccc1c(=O)cc[nH]c12	1.5	-17.7	50.2*	-6.8	-1.8	-1.5	14.6
C=CCNC(=S)N1CCN(C2CCCCC2)CC1	0.8	1.4	40.4*	-0.2	1.6	-3.4	-1.0
O=[N+]([O-])c1cc(Cl)cc(/C=N/NC(=S)Nc2ccc(S(=O)(=O)N3CCOCC3)cc2)c1O	3.4	1.7	57.9*	6.1	.	39.8	14.3
CC1(C)Cc2c(C#N)c(NCCc3ccccc3)nc(-c3ccco3)c2CO1	-0.1	.	80.5*	-5.5	2.8	-12.8	14.9
CNC[C@@H]1Oc2ccc(NC(=O)Nc3ccccc3)cc2CC(=O)N([C@H](C)CO)C[C@@H]1C	.	-0.1	.	.	.	.	.
O=C(CO)N/N=C/c1cccc(Cl)c1Cl	.	.	5.2	-7.0	0.5	5.2	.
CCCCn1cnc2c(oc3nc4c(cc32)CCCC4)c1=O	0.6	0.4	7.5	-0.4	-3.1	-6.0	.
FC(F)(F)c1ccc(C2[C@H]3CN(Cc4ccc(-c5ccccc5)cc4)[C@H](c4ccccc4)C34CC2(c2cccnc2)C4)cc1 (some centres not stated)	1.0	-0.5	-3.3	-0.9	2.8	-5.8	.
N#CCN(CC#N)C(=O)C1c2ccccc2Oc2ccccc21	8.5	1.8	103.8*	5.5	0.7	-0.8	5.0
CCCNC(=O)N1C[C@H]2[C@@H](c3ccccc31)[C@H](CO)N2CC1CCCC1	.	0.4	.	.	.	.	.
CO[C@@H]1CC[C@H]2CCOc3c(C#N)cccc3C(=O)N(C)C[C@@H](C)C(=O)N(C)C[C@@H]1O2	.	-0.1	.	.	.	.	.
Cc1cccc2c(N=O)c(O)[nH]c12	1.4	3.1	47.9*	5.2	0.3	-8.8	31.3
O=C(N/N=C/c1cc([N+](=O)[O-])ccc1O)NC12CC3CC(CC(C3)C1)C2	1.1	-0.8	51.9*	1.8	1.9	57.2	19.8
O=C(NCc1cccs1)c1cccc(Nc2nc3ccc(Br)cc3[nH]2)c1	0.3	1.5	43.3*	7.4	8.5	-9.3	37.4*
C[C@@H]1CCCCO[C@@H](CN(C)Cc2ccccc2)[C@H](C)CN([C@H](C)CO)C(=O)c2cc(NS(C)(=O)=O)ccc2O1	.	-3.6	.	.	.	.	.
COCCCNc1c2c3c(cccc3[nH]c1=O)C(=O)c1ccccc1-2	101.9*	-5.7	137.3*	.	.	-1.0	144.7*
C[C@H]1CCCCO[C@H](CN(C)C(=O)Nc2ccc(C(F)(F)F)cc2)[C@@H](C)CN([C@@H](C)CO)C(=O)c2cc(N(C)C)ccc2O1	.	-0.7	.	.	.	.	.
COc1cc(/C=N/n2c(-c3ccccc3)n[nH]c2=S)cc(OC)c1O	-1.0	-0.9	-4.6	5.5	-3.1	0.1	.
C[C@@H]1CCCCO[C@H](CN(C)C(=O)Nc2ccc(C(F)(F)F)cc2)[C@H](C)CN([C@@H](C)CO)C(=O)c2cc(NC(=O)c3ccncc3)ccc2O1	.	1.1	.	.	.	.	.
COc1ccc(S(=O)(=O)Nc2ccc3c(c2)C(=O)N([C@H](C)CO)C[C@H](C)[C@H](CN(C)C(=O)C2CCCCC2)OCCCC[C@H](C)O3)cc1	.	0.7	.	.	.	.	.
Cc1ccc(S(=O)(=O)NNC(=O)c2cccnc2)cc1	4.0	-2.4	13.4	22.4	-11.7	9.8	.
CC(=O)n1cc(CO)c2ccccc21	-1.4	1.3	-7.7	-8.4	.	-7.8	.
Cc1noc(C(=O)Nc2ccc(F)c(Cl)c2)c1Cl	-3.1	-0.8	61.3*	-4.7	-1.4	0.3	-4.7
SMILES	Mtb UGM inh	TcdB inh	Rv3671c protease	MazEF act	RecA splice inh	Mtb bLac sens	Rv3671c cf
Fc1ccc(-c2nn(-c3ccccc3)cc2CNCc2ccccc2)cc1	-1.5	3.7	1.0	0.2	10.9	98.3	.
CC(=O)[C@]1(O)Cc2c(O)c3c(c(O)c2[C@@H](O[C@H]2C[C@H](N)[C@H](O)[C@H](C)O2)C1)C(=O)c1ccccc1C3=O	70.3*	.	69.1*	i	-16.1	98.7	81.3*
c1ccc(CCN2CN=C(Nc3nc4ccccc4s3)NC2)cc1	-0.8	1.4	78.0*	6.0	4.7	95.1	8.7
Cc1nc(NC(=O)/C=C/c2ccccc2)sc1C(=O)N(C)C	0.9	.	-4.2	4.5	3.5	5.8	.
C[C@H]1CN([C@@H](C)CO)S(=O)(=O)c2ccc(C3=CCCCC3)cc2O[C@H]1CN(C)Cc1ccccc1	.	1.4	.	.	.	.	.
O=C(N[C@H]1CC[C@H](CCn2cc(-c3ccccn3)nn2)O[C@H]1CO)c1ccc(F)cc1	.	-9.1	.	.	.	.	.
O=S(=O)(c1ccc(NC(=S)N/N=C/c2ccc(O)c(O)c2)cc1)N1CCOCC1	0.4	5.0	7.8	9.0	-3.3	-5.9	.
CCC(=O)c1ccc(OC(=O)Cc2ccc(OC)cc2)cc1	0.7	-3.0	50.9*	0.1	12.2	4.4	55.2*
NNC(=O)c1cc2ccccc2cc1O	1.5	.	37.4*	-4.3	-9.4	-4.8	-4.7
Cc1ccc(OCCn2cc(/C=N/NC(=O)c3ccncc3)c3ccccc32)cc1	3.9	.	40.2*	-15.6	0.4	98.2	26.3
CC(=O)OC1CC2C(C)(C)C(=O)C=CC2(C)C2CCC3(C)C(c4ccoc4)OC(=O)C4OC43C12C (configuration not stated)	.	-0.3	.	.	.	.	.
COc1ccc(CC(=O)Oc2ccccc2C)cc1	1.6	0.9	11.7	0.8	2.7	7.5	.
O=C(N[C@H]1CC[C@H](CCNS(=O)(=O)Cc2ccccc2)O[C@@H]1CO)c1cnccn1	.	-3.1	.	.	.	.	.
COc1cc(C=NNc2ccc(S(=O)(=O)Nc3ccccc3C(=O)O)cc2[N+](=O)[O-])ccc1O	2.4	-0.4	47.1*	2.8	.	3.5	41.6*
COC(=O)c1ccccc1-c1c2ccc(=N)cc-2oc2cc(N)ccc12	138.0*	-0.5	166.4*	.	.	39.5	163.9*
CCN(c1ccccc1)S(=O)(=O)c1ccc(N2CCN(c3ccc(OC)cc3)CC2)nc1	0.9	0.6	101.6*	-1.8	.	-9.9	-6.0
CCN1C(C)=C(C)S/C1=C1\SC(=S)N(NC(C)=O)C1=O	1.7	1.1	-1.8	-9.6	-2.0	1.3	.
O=C(O)C1C2C=CC(C2)C1C(=O)NCc1cccnc1 (configuration not stated)	1.2	.	77.0*	8.2	-1.9	-4.6	-9.0
CCN1/C(=C/C=C/c2oc3ccc(-c4ccccc4)cc3[n+]2CC)Oc2ccc(-c3ccccc3)cc21	?	1.2	59.5*	.	-7.6	94.8	-16.5
O=C(O)c1cc(O)c2c(c1)[C@@H]([C@H]1c3cc(C(=O)O)cc(O)c3C(=O)c3c(O[C@@H]4O[C@H](CO)[C@@H](O)[C@H](O)[C@H]4O)cccc31)c1cccc(O[C@@H]3O[C@H](CO)[C@@H](O)[C@H](O)[C@H]3O)c1C2=O	-0.6	.	71.3*	-37.4	.	12.7	20.6

Bioassay records (PubChem)
